Source: PubChem
GPR151 ag = activates the human receptor GPR151 | Q8TDV0 | PathHunter beta-arrestin GPR151 cells, luminescence | activation, % at 11.2 µM | 650,000 compounds, 1% hits | AID 1508602; in the data active = activation above about 4.9%;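 note: 0% = median of compound wells and 100% = cells with positive control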
Target sequence (Q8TDV0 whole entry, looked up): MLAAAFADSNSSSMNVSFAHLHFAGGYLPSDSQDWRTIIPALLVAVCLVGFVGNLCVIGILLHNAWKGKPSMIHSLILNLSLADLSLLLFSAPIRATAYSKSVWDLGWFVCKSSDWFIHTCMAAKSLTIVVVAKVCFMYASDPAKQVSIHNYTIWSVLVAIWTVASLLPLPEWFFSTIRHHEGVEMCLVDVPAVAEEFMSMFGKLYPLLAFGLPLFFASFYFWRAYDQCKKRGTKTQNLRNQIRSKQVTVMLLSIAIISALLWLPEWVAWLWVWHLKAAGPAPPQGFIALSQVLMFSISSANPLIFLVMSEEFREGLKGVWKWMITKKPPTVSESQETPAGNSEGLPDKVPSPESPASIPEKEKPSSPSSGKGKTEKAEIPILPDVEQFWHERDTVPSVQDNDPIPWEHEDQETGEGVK
FBW7 act = activators of human E3 ligase FBW7; Q969H0; AlphaScreen FBW7–phospho-cyclin E peptide binding, activator screen; normalized activity (activation), % at 26.1 µM; 650,000 compounds, 0.13% hits; in the data active = normalized activity above about 1.9%;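 note: purified mutant Fbw7 with reduced substrate affinity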
TEAD-YAP block = TEAD-YAP interaction inhibition; HEK-TIYL cells, TEAD-Gal4/YAP UAS-luciferase luminescence; inhibition, % at 9.12 µM; 640,000 compounds, 1.4% hits; AID 1259422; in the data active = inhibition above about 32%;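 note: 0% = median of test compound wells and 100% = reference inhibitor wells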
MITF inh = human MITF inhibition, primary screen. O75030. AlphaScreen MITF homodimerization, bead proximity signal. inhibition, % at 2.6 µM. 650,000 compounds, 0.91% hits; in the data active = inhibition above about 50%;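 note: 0% = vehicle wells with protein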
GPR151 confirm = confirmation of human GPR151 activators. shares compounds with GPR151 ag. GPR151 PathHunter beta-arrestin cells, luminescence, 90 min; % of EA-reagent control over plate median. activation, % at 11.2 µM. 6,700 tested, under 10 active. AID 1508609;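 active = mean percent activation across replicates above the confirmation screen cutoff of 4.91%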
GPR119 counter = counter-screen for GPR151 activators: effect on human GPR119 | GPR119 PathHunter beta-arrestin cells, luminescence, 90 min; 0 = compound-well median, 100 = enzyme-acceptor control | 6,700 compounds, 0.3% hits | shares compounds with GPR151 ag | activation, % at 11.2 µM;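 active = mean percent activation in the counterscreen above 29.09%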;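 note: counterscreen on off-target GPR119 to flag nonselective hits from the GPR151 activator screen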
An asterisk follows results filed as active; / = not tested or not shown; ! = not active in a repeat. Rows were chosen to be rich in hits. Some 3.5% of all compounds tested hit in one or more screens of this group.

SMILES	GPR151 ag	FBW7 act	TEAD-YAP block	MITF inh	GPR151 confirm	GPR119 counter
COc1ccc(C(=O)Nc2ccnn2C2CCN(C(=O)C3CCOC3)CC2)cc1 (stereo not given)	5.8*	0.0	-8.2	4.9	0.5	-0.3
CCN1CCN(C(CC(C)C)c2nnnn2Cc2ccc3c(c2)OCO3)CC1 (stereo not given)	5.3*	0.1	-3.1	2.6	0.7	5.7
CC1CC(=O)c2cnc(N3CCN(Cc4ccccc4)CC3)nc2C1 (stereo not given)	-0.9	0.6	-7.1	10.2	/	/
COc1ccccc1C1(O)CCN(Cc2cccnc2)CC1	-0.3	0.0	6.8	6.0	/	/
COc1ccc(CCNC(=O)c2cncc(Nc3ncccn3)c2)cc1	6.9*	0.1	1.5	-0.8	-1.0	-8.9
CCOc1ccc(C(=S)N2CCCC2)cc1	-0.6	0.1	0.9	5.0	/	/
O=C(CCSc1ccccc1)Nc1nc(-c2ccccn2)cs1	0.0	-0.2	31.5	-3.0	/	/
COCCCNS(=O)(=O)c1ccc2[nH]c(=O)[nH]c2c1	6.0*	-0.2	-6.2	-3.2	0.6	15.6
COc1ccc(NC(=O)c2cc3cccc(OC)c3oc2=O)cc1	0.5	-0.1	-17.8	15.4	/	/
CN(C)c1ccc(C(=O)N2N=C(C(F)F)CC2(O)C(F)F)cc1 (stereo not given)	-0.6	-0.1	-6.2	-1.5	/	/
Clc1ccc(Nc2nc(Cl)nc(Oc3ccccc3)n2)cc1	-1.5	0.2	-2.7	8.7	/	/
CCN(CC)S(=O)(=O)c1cc(C(=O)Nc2ccc(C)c(F)c2)ccc1F	-0.5	0.1	-37.3	7.9	/	/
CCC1(C2CCN(Cc3ccoc3)CC2)NC(=O)N(CCc2ccc(OC)cc2)C1=O (stereo not given)	13.5*	-0.2	3.4	-16.6	0.2	7.0
O=C1NN(c2ccc(F)c(Cl)c2)C(=O)/C1=C\c1cccc(I)c1	5.2*	-0.1	8.1	6.7	0.4	9.3
COc1ccc2ccc(OC)c(/C=C3\NC(=O)N(Cc4ccc(Cl)cc4)C3=O)c2c1	4.9*	0.1	-0.3	7.1	0.1	6.0
C=CCOC(=O)C1=C(C)NC2=C(C(=O)CC(C)(C)C2)C1c1cc(OC)c(OC)c(OC)c1 (stereo not given)	1.1	0.0	7.4	-5.8	/	/
COc1ccc(N(CCCN2C(=O)c3cccc4cccc(c34)C2=O)C(=O)c2cc(Cl)cc(Cl)c2)cc1	-1.1	-0.1	4.3	-1.6	/	/
O=C(COc1ccccc1F)OCc1cc(-c2ccc(Cl)cc2)on1	-1.5	0.7	-12.1	1.2	/	/
CCOc1ccc(CN2CCN(Cc3cnc(N(C)C)s3)CC2CCO)cc1 (stereo not given)	5.7*	0.0	-6.2	-5.3	-0.4	0.1
N#CC1=C(N)Oc2cc(N)ccc2C1c1c(F)cccc1Cl (stereo not given)	1.1	-0.1	-5.5	1.6	/	/
Cc1n[nH]c(C)c1S(=O)(=O)N1CCCC(C(=O)c2ccc(-c3ccccc3)cc2)C1 (stereo not given)	-1.2	0.7	-2.7	-5.8	/	/
O=[N+]([O-])/C=C/N1CCOCC1	5.5*	-0.1	0.2	9.9	-0.2	-1.4
CCN(CC)c1ccc(/C=N/NC(=O)COc2ccccc2)c(O)c1	8.1*	0.0	3.1	5.9	1.4	11.7
Nc1ccc(Oc2ccc(Cl)c3ccccc23)c(Cl)c1	10.7*	0.1	2.4	4.3	0.0	6.8
COc1ccc(-c2c[n+](CC(=O)OC3CC(C)CCC3C(C)C)c3n2CCCCC3)cc1 (stereo not given)	5.3*	0.0	86.2*	17.9	1.2	-0.9
SMILES	GPR151 ag	FBW7 act	TEAD-YAP block	MITF inh	GPR151 confirm	GPR119 counter
CCOc1ccccc1C1CC(=O)NC(SCC)=C1C#N (stereo not given)	-0.2	0.1	6.9	12.4	/	/
CC(CCc1ccccc1)NC(=O)Cn1nc(Cc2ccncc2)c2ccccc2c1=O (stereo not given)	5.8*	0.3	-3.1	19.8	2.3	4.4
Cc1ccc(S(=O)(=O)CCc2nnc(NC(=O)CSc3ccc(Cl)cc3)s2)cc1	-0.3	-0.1	7.9	7.2	/	/
O=C(c1cn(-c2ccccc2)nc1-c1ccc(Cl)cc1)N1CCCCC1	-0.9	0.6	-14.7	-6.7	/	/
COc1ccc(CN2CCN(C(=S)Nc3ccccc3)CC2CCO)cc1OC (stereo not given)	0.0	0.0	-0.5	3.0	/	/
O=C(CCc1n[nH]c(=O)[nH]c1=O)N/N=C/c1ccc(O)cc1O	0.1	-0.6	6.3	22.3	/	/
Fc1cncc(-c2ccnc(Nc3ccc(-n4cnc(N5CCOCC5)n4)cc3)n2)c1	-1.2	0.6	-11.8	7.4	/	/
CCOc1ccccc1CN1CCC(n2nccc2NC(=O)C(C)(C)C)CC1	6.8*	0.0	-12.9	13.5	0.4	9.2
COc1ccc(C(=O)Nn2c(C3CCCCC3)nc3ccccc3c2=O)cc1Br	0.0	1.4	-15.5	18.2	/	/
CCn1c(CCNC(=O)C(C)(C)C)nc2ccccc21	6.7*	-0.1	-8.2	0.6	1.7	2.9
O=C(CSc1ccc(F)cc1)Nc1nc(-c2ccc(F)cc2)cs1	7.7*	0.3	12.4	2.8	-1.9	11.6
CCN=C1SC(CC(=O)Nc2sc(C)c(C)c2C(=O)OC)C(=O)N1CC (stereo not given)	6.0*!	-0.2	2.9	-9.6	2.2	7.0
CCN1CCN(S(=O)(=O)c2ccc(OC)c(I)c2)CC1	11.4*	0.0	5.8	5.0	-0.2	-6.4
Cc1ccc2nc(-c3cccc(NC(=S)NC(=O)c4ccco4)c3)oc2c1	-1.8	0.1	-53.7	-5.7	/	/
Cc1cc(C=C2C(=O)NC(=S)NC2=O)c(C)n1-c1ccc([N+](=O)[O-])cc1	6.1*	-0.2	-14.1	1.4	0.3	6.9
NS(=O)(=O)c1ccccc1NC(=O)c1c(O)c2cccc3c2n(c1=O)CC3	5.2*	-0.1	-9.4	-4.7	-0.8	-9.9
OC(COc1ccccc1CN1CCCC1)CN1CCc2ccccc2C1 (stereo not given)	8.9*	-0.1	5.7	-8.1	-0.4	-4.0
CN1CCN(c2ccc(-c3cncc(C(=O)Nc4ccccc4)c3)cc2)CC1	-0.3	-0.1	-0.6	7.5	/	/
Cc1cc(N2CCC(C)CC2)nc2ccc(N)cc12	7.4*	-0.2	-34.7	1.4	-1.1	-2.3
COc1cc(C(=O)OCC(=O)c2cccc([N+](=O)[O-])c2)cc(OC)c1OC	-1.9	0.0	-3.6	7.8	/	/
Cn1c(=O)c2c(nc(N3CCCCCC3)n2CCc2ccccc2)n(C)c1=O	5.0*	-0.1	-7.0	-11.2	1.9	8.1
Cc1c(C(=O)Nc2ccc(Oc3ccccc3)cc2)sc2ncn(CC(=O)Nc3ccc(C(C)C)cc3)c(=O)c12	-0.3	0.1	1.1	7.8	/	/
Cc1nn(Cc2ccc(F)cc2)c(C)c1N	14.6*	-0.2	-6.8	-6.8	0.8	5.0
CC(C)Oc1cc(S(=O)(=O)N2CCCCC2)ccc1N	9.9*	-0.1	1.1	6.2	-1.0	-15.6
c1ccc(CN2CCN(Cc3nnnn3Cc3cccs3)CC2)cc1	5.9*	0.2	2.4	10.1	0.2	-3.1
CN(C)S(=O)(=O)N1CCN(c2cc(-n3cccn3)ncn2)CC1	-2.9	-0.3	-31.2	3.1	/	/
